Experimental data as given in PubChem BioAssay (NCATS).
Results filed as inconclusive are left out. Entries that show only a call come without a potency. Values without a mark were called inactive. Active and inactive are the calls of the source. The call rests on the fitted dose curve; in most records, active means well fitted inhibition curve with a large enough effect; inconclusive means small, poorly fitted or top-dose-only effect; inactive means no such curve, though single readings can be large or run the other way.

Assay: Primary qHTS for inhibitors of nuclear receptor binding SET domain protein 2 (NSD2) in an RCH-ACV wild type WT cells (2C) (AID 1645877); further: nearly all actives have a fitted effect of over 70% in size
Conditions: RCH-ACV (leukaemia line) NSD2 WT (2C) viability, CellTiter-Glo, 72 h; series mostly up to 44.9 µM

For `CC(=O)OCC(Cc1ccccc1)NC(=O)C(Cc1ccccc1)NC(=O)c1ccccc1` (centres undefined), which Potency is on record?
Its Potency is “inactive”.

For `CC1(C)CC[C@]2(C(=O)O[C@@H]3O[C@H](CO)[C@@H](O)[C@H](O)[C@H]3O)CC[C@]3(C)C(=CCC4[C@@]5(C)CC[C@H](OC6OC(C(=O)O)C(OC7OC(CO)C(O)C(O)C7O)C(O)C6O)C(C)(C)C5CC[C@]43C)C2C1` (some centres undefined), which activity change, negative = cell killing is on record?
Its activity change, negative = cell killing is -22.4% [at 9.23 µM].

With `CC(=O)NC1CC(=O)C23C(=O)NC(Cc4c[nH]c5ccccc45)C2C(C)=C(C)C(O)C3/C=C/CC(C)/C=C(/C)C(O)C1O` (centres undefined) as the molecule, how does the Potency read?
The Potency was “inactive”.

Which Potency does the source give for `C=C(C(=O)O)[C@@H]1CC[C@@]2(C)CCC[C@@](C)(O)[C@@H]2C1` here?
The Potency was “inactive”.

Which Potency does the source give for `CC(=O)c1ccc(O[C@@H]2OC[C@@H](O)[C@H](O)[C@H]2O[C@]2(CO)O[C@H](CO)[C@@H](O)[C@@H]2O)c(O)c1` here?
The Potency was “inactive”.

Which Potency does the source give for `CC1CC(=O)[C@]2(O)C(C(=O)OCCc3ccc(O)cc3)=CO[C@@H](O[C@@H]3O[C@H](CO)[C@@H](O)[C@H](O)[C@H]3O)[C@H]12` (some centres undefined) here?
The Potency was “inactive”.

For `CC(=O)OCC1=CCC2C(C)(C)CCCC2(C)C12CCC(C)(CC(=O)O)O2` (centres undefined), which Potency is on record?
Its Potency is “inactive”.

For `CC(=O)O[C@@H]1C(=O)C(C)=C(CCC(C)CC(=O)O)[C@@]2(C)CCCC(C)(C)C12` (some centres undefined), which Potency is on record?
Its Potency is “inactive”.

For `C[C@@H]1O[C@@H](O[C@H]2[C@H](O[C@H]3[C@H](O[C@H]4CC[C@@]5(C)C(CC[C@]6(C)C5CC=C5[C@@H]7CC(C)(C)C[C@@H](O)[C@]7(C)CC[C@]56C)C4(C)C)O[C@H](C(=O)O)[C@@H](O)[C@@H]3O)O[C@H](C(=O)O)[C@H](O)[C@@H]2O)[C@H](O)[C@H](O)[C@H]1O` (some centres undefined), which outcome is on record?
The outcome was “inactive [at 9.23 µM]”.

For `C[C@H]1[C@H](C)CC[C@]2(C(=O)O)CC[C@]3(C)C(=CCC4[C@@]5(C)C[C@@H](O)[C@H](O)C(C)(C)C5CC[C@]43C)[C@H]12` (some centres undefined), which Potency is on record?
Its Potency is “inactive”.

Which Potency does the source give for `CC(C)(O)[C@@H]1CC[C@]2(CO)[C@@H](O)CC[C@](C)(O)[C@H]2[C@@H]1O[C@@H]1O[C@H](CO)[C@@H](O)[C@H](O)[C@H]1O` here?
The Potency was “inactive”.

With `Cc1ccc(C)c(S(=O)(=O)n2cnc3ccccc32)c1` as the molecule, how does the Potency read?
The Potency was “inactive”.

With `O=C(OC[C@H]1O[C@H](O[C@H]2CO[C@H](CO)[C@@H](O)[C@@H]2O)[C@H](O)[C@@H](O)[C@H]1O)c1ccccc1` as the molecule, how does the Potency read?
Its Potency is “inactive”.

With `CC(C)(Oc1ccc(-c2nc3cc(Cl)ccc3s2)cc1)C(=O)O` as the molecule, how does the Potency read?
Its Potency is “inactive”.

With `C/C1=C\CC[C@]2(C)O[C@H]2C(=O)c2c(C)coc2C1` as the molecule, how does the Potency read?
Its Potency is “inactive”.

Which Potency does the source give for `CC(=O)O[C@H]1[C@H](O[C@H]2CC[C@]34C[C@]35CC[C@]3(C)[C@@H]([C@@]6(C)CC[C@@H](C(C)(C)O)O6)[C@@H](O)C[C@@]3(C)[C@@H]5C[C@H](O[C@@H]3O[C@H](CO)[C@@H](O)[C@H](O)[C@H]3O)[C@H]4C2(C)C)OC[C@@H](OC(C)=O)[C@@H]1O` here?
Its Potency is “inactive”.

For `COc1ccc(C2OCC3C(c4cc(OC)c5c(c4)OCO5)OCC23)cc1OC` (centres undefined), which Potency is on record?
The Potency was “inactive”.

Which Potency does the source give for `C=C1C(O)CC2C(C(=O)O)=COC(O[C@@H]3O[C@H](COC(=O)c4ccc(O)cc4)[C@@H](O)[C@H](O)[C@H]3O)C12` (some centres undefined) here?
Its Potency is “inactive”.

For `C[C@@H]1CC[C@]2(C(=O)O[C@@H]3O[C@H](CO[C@@H]4O[C@H](CO)[C@@H](O[C@@H]5O[C@@H](C)[C@H](O)[C@@H](O)[C@H]5O)[C@H](O)[C@H]4O)[C@@H](O)[C@H](O)[C@H]3O)CC[C@]3(C)C(=CCC4[C@@]5(C)C[C@@H](O)[C@H](O)[C@@](C)(CO)C5CC[C@]43C)C2[C@H]1C` (some centres undefined), which outcome is on record?
The outcome was “inactive [at 9.23 µM]”.

Which Potency does the source give for `CC1(C)C[C@H](O)C[C@@]2(C)[C@H]1[C@H](O)C=C1COC(=O)[C@@]12O` here?
Its Potency is “inactive”.

With `C/C=C1/[C@H](O[C@@H]2O[C@H](CO)[C@@H](O)[C@H](O)[C@H]2O)OC=C(C(=O)OC)[C@H]1CC(=O)OCCc1ccc(O)c(O)c1` as the molecule, how does the Potency read?
Its Potency is “inactive”.

For `COc1ccc(O[C@@H]2O[C@H](CO)[C@@H](O)[C@H](O)[C@H]2O)cc1OC`, which Potency is on record?
The Potency was “inactive”.

With `C=CC(C)(O)CC/C=C(\C)C1CC=C(C)C(=O)O1` (centres undefined) as the molecule, how does the Potency read?
Its Potency is “inactive”.

With `C[C@@H]1O[C@@H](O[C@H]2[C@H](O[C@H]3[C@H](O[C@H]4CC[C@@]5(C)C(CC[C@]6(C)C5CC=C5[C@@H]7CC(C)(C)C[C@@H](O)[C@]7(C)CC[C@]56C)[C@@]4(C)CO)O[C@H](C(=O)O)[C@@H](O)[C@@H]3O)O[C@H](C(=O)O)[C@H](O)[C@@H]2O)[C@H](O)[C@H](O)[C@H]1O` (some centres undefined) as the molecule, how does the activity change, negative = cell killing read?
The activity change, negative = cell killing was 2.89% [at 9.23 µM].

For `CC1=CC2=C(C)C(=O)C(C)(O)C(O)C2CO1` (centres undefined), which Potency is on record?
Its Potency is “inactive”.

With `CC[C@H]1OC(=O)[C@H](C)C(=O)[C@H](C)[C@@H](OC2O[C@H](C)C[C@H](N(C)C)[C@H]2O)[C@@H](C)C[C@@H](C)C(=O)/C=C/[C@]1(C)O` (some centres undefined) as the molecule, how does the Potency read?
Its Potency is “inactive”.

Which Potency does the source give for `COc1cc(C(CO)CO[C@@H]2O[C@H](CO)[C@@H](O)[C@H](O)[C@H]2O)ccc1O` (some centres undefined) here?
The Potency was “inactive”.

With `COC(=O)[C@]1(Cc2ccc(O)c(CC=C(C)C)c2)OC(=O)C(O)=C1c1ccc(O)cc1` as the molecule, how does the Potency read?
Its Potency is “inactive”.

Which Potency does the source give for `CN(C)CCC[C@]1(c2ccc(F)cc2)OCc2cc(C#N)ccc21` here?
Its Potency is “inactive”.

For `O=C(O)c1cc(O[C@@H]2O[C@H](CO)[C@@H](O)[C@H](O)[C@H]2O)ccc1O`, which Potency is on record?
Its Potency is “inactive”.

Which Potency does the source give for `COc1cc(CC2COC(c3ccc(OC4OC(CO)C(O)C(O)C4O)c(OC)c3)C2CO)ccc1O` (centres undefined) here?
The Potency was “inactive”.

Which Potency does the source give for `COC(=O)C1=C[C@@H](O)[C@@H](O)[C@H](O[C@@H]2O[C@H](CO)[C@@H](O)[C@H](O)[C@H]2OC(=O)/C=C/c2ccccc2)C1` here?
The Potency was “inactive”.

Which Potency does the source give for `COc1ccc([C@H]2OC[C@H]3[C@@H]2CO[C@@H]3c2ccc(O[C@@H]3O[C@H](CO)C(O)[C@H](O)[C@H]3O)c(OC)c2)cc1OC` (some centres undefined) here?
The Potency was “inactive”.

For `C[C@@H]1O[C@@H](O[C@H]2[C@H](Oc3cc(O)c(C(=O)CCc4ccc(O)cc4)c(O)c3)O[C@H](CO)[C@@H](O)[C@@H]2O)[C@H](O)[C@H](O)[C@H]1O`, which Potency is on record?
Its Potency is “inactive”.

Which Potency does the source give for `O=C(OCC1OC(Oc2ccc(O)cc2COC(=O)C2(O)C(O)CCC(=O)C2OC(=O)C2C=CCC2)C(OC(=O)C2C=CCC2)C(O)C1O)C1C=CCC1` (centres undefined) here?
Its Potency is “inactive”.

Which Potency does the source give for `C/C=C1\[C@H](O[C@@H]2O[C@H](CO)[C@@H](O)[C@H](O)[C@H]2O)OC=C(C(=O)O)[C@H]1CC(=O)OCCc1ccc(O)cc1` here?
Its Potency is “inactive”.

For `COc1cc(O)cc(O[C@@H]2O[C@H](CO)[C@@H](O[C@@H]3OC[C@](O)(CO)[C@H]3O)[C@H](O)[C@H]2O)c1OC`, which Potency is on record?
The Potency was “inactive”.

Which Potency does the source give for `C/C=C/C=C/C=C/C(=O)O[C@@H]1[C@@H](OC)C2=C(C(=O)N(C(CCC(=O)O)C(=O)O)C2)[C@@]2(C)CCCC(C)(C)[C@H]12` (some centres undefined) here?
The Potency was “inactive”.

With `COC(=O)C1=CO[C@@H](O[C@@H]2O[C@H](CO)[C@@H](O)[C@H](O)[C@H]2O)[C@@H]2[C@@H](C)[C@@H](OC(=O)/C=C/c3ccccc3)[C@@H](O)[C@H]12` as the molecule, how does the Potency read?
Its Potency is “inactive”.
